# Rows were chosen to be rich in hits. Some 19% of all compounds tested hit in one or more screens of this group.
# HT1080 IDH1KD tx: qHTS for induction of synthetic lethality in tumor cells producing 2HG: qHTS for the HT-1080-IDH1KD cell line; HT-1080 IDH1 knockdown viability, ATP luminescence, 48 h; Potency, µM (highest dose often 46.1 µM), hits mostly cytotoxic; 2% of 360,000 active; AID 686971, 2013
#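 % activity derives from luminescence (CellTiter-Glo), normalised to DMSO and no-cell wells. HT-1080-IDH1KD cells, 750/well, had 48 h compound exposure at 37 °C.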
# DT40 TDP1 no CPT: qHTS for Inhibitors of human tyrosyl-DNA phosphodiesterase 1 (TDP1): qHTS in cells in absence of CPT; 15% of 420,000 active; AID 686978, 2013; DT40 Tdp1-/- hTDP1 cells, no CPT, ATP luminescence, 48 h; Potency, µM (titrated, usually from 46.2 µM), most hits filed as inhibitors; also: nearly all actives have a fitted effect of over 55% in size
#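 Chicken DT40 Tdp1-/- cells stably complemented with human TDP1 were seeded at 400 cells/well with DMSO in place of 20 nM camptothecin. After compound pinning, cells grew at least 48 hr at 37 °C; viability read by CellTiter-Glo luminescence.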
# DT40 TDP1 CPT: qHTS for Inhibitors of human tyrosyl-DNA phosphodiesterase 1 (TDP1): qHTS in cells in presence of CPT; chicken DT40 Tdp1-/-;hTDP1 cells + 20 nM CPT, ATP luminescence, 48 h; Potency, µM (series often up to 46.2 µM), most hits filed as inhibitors; AID 686979, 2013; 12% of 420,000 active; also: nearly all actives have a fitted effect of over 55% in size
#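 Chicken DT40 Tdp1-/- cells complemented with human TDP1, 400 cells/well, exposed to compounds plus 20 nM camptothecin for at least 48 h at 37 C; viability read as ATP content by CellTiter-Glo luminescence.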
# HT1080NT lethal: qHTS for induction of synthetic lethality in tumor cells producing 2HG: qHTS for the HT-1080-NT fibrosarcoma cell line; HT-1080-NT fibrosarcoma viability, CellTiter-Glo ATP luminescence, 48 h; Potency, µM (top dose mostly 46.1 µM), most hits filed as cytotoxic; 1.6% of 360,000 active; AID 686970, 2013;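 also: NT is the 2HG producing partner of a matched IDH1 knockdown line; nearly all actives have a fitted effect of over 55% in size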
#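 HT-1080-NT fibrosarcoma cells (2HG-overproducing), 750 cells/well in RPMI with 5% FBS, dosed after 2 h and incubated 48 h at 37C. CellTiter-Glo luminescence normalized to DMSO and no-cell wells; concentration-response curves fitted and classed.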
# KB-3-1 cytotox: qHTS assay for MDR1-selective chemotherapeutics: Primary screen using the parental adenocarcinoma cell KB-3-1; KB-3-1 viability, CellTiter-Glo ATP luminescence, 72 h; Potency, µM (titrated, usually from 46.1 µM), actives largely listed as cytotoxic; 1.4% of 400,000 active; AID 1347075, 2019; also: nearly all actives have a fitted effect of over 60% in size
#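 Cytotoxicity measured as CellTiter-Glo luminescence after 72 h at 37 C. Compound titrations were pinned onto drug-naive KB-3-1 parental adenocarcinoma cells grown in DMEM with 10% FBS, and normalized data fitted to concentration-response curves.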
# KB-V1 MDR tox: qHTS assay for MDR1-selective chemotherapeutics: Primary screen using the drug-selected MDR subline cells KB-V1. KB-V1 MDR cells viability, CellTiter-Glo, 72 h. Potency, µM (top dose mostly 46.1 µM), usual class: cytotoxic. 3.4% of 400,000 active. AID 1347076, 2019; also: nearly all actives have a fitted effect of over 60% in size
#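 KB-V1 MDR subline cells in DMEM (phenol-red free, 10% FBS) exposed to compounds in qHTS concentration series for 72 h at 37 degrees C. Viability read by CellTiter-Glo luminescence; concentration-effect curves fitted after normalization and correction.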
# A number is an active result; - = inactive; ? = inconclusive; . = no result given; [ ] = remark or other dose. Calls follow the shape of the dose curve; as a rule, active = well fitted curve in the direction sought with a large enough effect; inconclusive = small, poorly fitted or top-dose-only effect, or another doubt; inactive = no such curve, though single readings can be large; an effect the other way counts as inactive or inconclusive.
SMILES,HT1080 IDH1KD tx,DT40 TDP1 no CPT,DT40 TDP1 CPT,HT1080NT lethal,KB-3-1 cytotox,KB-V1 MDR tox
Cc1ccc2nc(C)cc(Nc3ccc([N+](=O)[O-])cc3)c2c1,?,0.92µM,1µM,-,?,-
O=C(Nc1ccc2c(c1)OCO2)c1cc(C2CC2)on1,8.2µM,-,-,?,?,-
Cc1ccc(NC(=S)NNC(C)(C)C)cc1,18.4µM,-,-,?,-,-
CSCCC(NC(=O)c1ccccc1Cl)C(=O)Nc1cccc(S(=O)(=O)N2CCCC2)c1 (stereo unspecified),-,?,?,-,-,?
C/C=C1/C(=O)C[C@@H]2[C@H]3CCC4=CC(=O)CC[C@]4(C)[C@@H]3CC[C@]12C,.,15µM,?,.,.,.
NC(C(=O)O)[C@H](O)C(=O)O (stereo partly specified),.,-,-,.,.,.
COc1ccccc1C1Nc2cccc3cccc(c23)N1,-,21µM,15µM,-,-,-
CC(C)(C)OC(=O)N/N=C/c1cc(N=Nc2ccccc2)ccc1O,?,?,?,-,?,-
CC1CCc2[nH]c3ccc(C(=O)N4CCCC(C(F)(F)F)C4)cc3c2C1 (stereo unspecified),-,16.4µM,?,-,-,?
N#Cc1cc([N+](=O)[O-])ccc1Oc1cccc(/C=N/NC(=O)c2cccc(Cl)c2)c1,-,20.6µM,?,-,?,-
CCc1ccccc1NC(=O)c1cc(S(=O)(=O)N2CCc3ccccc32)ccc1F,.,10µM,16µM,.,-,-
Cc1cc2oc(=O)cc(CN3CCN(S(=O)(=O)c4cccs4)CC3)c2cc1C,-,?,?,-,-,-
CC(=O)N[C@@H](C(=O)O)C(C)(C)SN=O,.,-,-,.,.,.
Cc1ccc(NC(=O)c2cnc(SCC(=O)N3CCCc4ccccc43)n(C)c2=O)cc1,.,-,?,.,.,.
O=C(N/N=C/c1ccccc1F)NC1CCCCC1,-,-,-,-,-,-
Cc1cc(N2CCN(c3ccccn3)CC2)n2c(nc3ccccc32)c1C#N,-,18µM,?,-,-,-
O=S(=O)(CC(CN1CCOCC1)N1CCOCC1)c1ccccc1 (stereo unspecified),-,-,-,-,-,-
CCOc1c2ccc(C(=O)NCC34CC5CC(CC(C5)C3)C4)cc2nn1CC,-,16µM,29µM,-,-,-
COc1ccc(Cl)cc1NC(=O)Cc1coc2c(C)c(C)ccc12,.,?,?,.,-,-
Cc1ccc(NCC(=O)N/N=C\c2ccc[nH]2)cc1,-,-,-,-,?,-
CCC(=O)Nc1ccc(S(=O)(=O)N2CCc3ccccc32)cc1,-,-,?,-,-,-
O=C(CSc1ccccc1)Nc1ccc(-c2nc3ccccc3[nH]2)cc1,?,10µM,23µM,13µM,21µM,?
Brc1ccc(-c2c[n+]3c(n2-c2ccccc2)SCC3)cc1,?,5.8µM,5.8µM,-,?,-
O=C(OCc1c(Cl)nc2sccn12)c1cc2c(s1)CCCC2,-,?,14µM,-,-,-
COc1ccc(CNC(=O)c2cc3sccc3n2C)cc1,.,-,-,.,.,.
SMILES,HT1080 IDH1KD tx,DT40 TDP1 no CPT,DT40 TDP1 CPT,HT1080NT lethal,KB-3-1 cytotox,KB-V1 MDR tox
O=C1Cc2c([nH]c3ccc([N+](=O)[O-])cc23)-c2ccccc2N1,2.1µM,1.8µM,1.8µM,-,0.82µM,?
CN(C)c1ccc(N/C=C/C(=O)c2ccco2)cc1,?,?,21µM,-,-,-
O=C(O)C(c1ccccc1)N1CCCC1 (stereo unspecified),-,-,-,-,-,-
Cc1cc(C)cc(-n2ccnc2SCC(=O)Nc2ccc3c(c2)OCO3)c1,.,21µM,?,.,-,-
CCCOc1ccc(-c2nn(-c3ccccc3)cc2/C=C2\SC(N)=NC2=O)cc1,-,-,-,-,-,-
COc1cccc(NC(=O)Nc2ccc(C)c(Cl)c2)c1,-,?,?,-,-,-
N=c1nc2n(cc1F)C1OC(CO)C(O)C1O2 (stereo unspecified),?,0.13µM,0.13µM,-,?,-
CC(=O)Oc1ccc(C(=O)Cc2ccc3ccccc3n2)c(O)c1C,-,-,-,-,-,-
CCOC(=O)c1cccc(Nc2c3c(nc4ccccc24)CCC3)c1,.,13µM,?,.,-,?
CCC(=O)N1CCc2cc(OC)c(OC)cc2C1COc1ccccc1OC (stereo unspecified),-,?,?,-,-,?

# Screening results: PubChem, National Center for Advancing Translational Sciences (NCATS)
